Source: PubChem
A selection: hits, their analogues and other compounds. The true share with any hit is near 19%.
DT40 TDP1 CPT: growth inhibition of DT40 Tdp1-/-;hTDP1 cells with camptothecin (screen for TDP1 inhibitors) | 420,000 tested, 12% active | chicken DT40 Tdp1-/-;hTDP1 cells + 20 nM CPT, ATP luminescence, 48 h | AID 686979 | Potency, µM (titrated, usually from 46.2 µM), usual class: inhibitors; also: nearly all actives have a fitted effect of over 55% in size
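Cell growth measured by CellTiter-Glo luminescence after a minimum 48 h, 37 C compound exposure with 20 nM CPT in Tdp1-knockout DT40 cells stably expressing hTDP1, seeded 400/well; qHTS titration format.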
IL-1B inflam inh: inhibitors of inflammasome signaling (IL-1 beta secretion). THP-1 LPS/ATP IL-1B secretion, AlphaLISA, 16 h; hits give low values. activity change, % at 57.5 µM. 360,000 tested, 4.7% active. AID 743279; in the data active = activity change below about -50%; inconclusive = mostly about -30% to -49%
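THP-1 cells pretreated 1 hr with compounds (up to 57.5 uM final), then stimulated with LPS (250 ng/mL final) plus ATP (1.25 mM final); secreted IL-1B measured by AlphaLISA after 16 hr, decreased signal indicating inhibition.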
HT1080NT lethal: kills 2HG-producing HT-1080-NT fibrosarcoma cells; HT-1080-NT fibrosarcoma viability, CellTiter-Glo ATP luminescence, 48 h; Potency, µM (highest dose often 46.1 µM), hits mostly cytotoxic; 360,000 tested, 1.6% active;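 also: NT is the 2HG producing partner of a matched IDH1 knockdown line; nearly all actives have a fitted effect of over 55% in size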
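Compounds were tested in concentration-response format on HT-1080-NT cells for 48 hours at 37 degrees C. Cell viability came from CellTiter-Glo luminescence; curves were classified by r2, response magnitude and activity.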
HT1080 IDH1KD tx: HT-1080 IDH1 knockdown cell toxicity (counter line). HT-1080 IDH1 knockdown viability, ATP luminescence, 48 h. Potency, µM (doses to about 46.1 µM), most hits filed as cytotoxic. 360,000 tested, 2% active. AID 686971
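Luminescent ATP read-out (CellTiter-Glo, 10 min at room temperature) after 48 h compound exposure at 37 °C gave viability of IDH1-knockdown HT-1080 cells. Activity was normalised to DMSO and cell-free wells, then fitted as concentration-response curves.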
TDP1 cell noCPT: qHTS for Inhibitors of human tyrosyl-DNA phosphodiesterase 1 (TDP1): qHTS in cells in absence of CPT; DT40 Tdp1-/- hTDP1 cells, no CPT, ATP luminescence, 48 h; Potency, µM (titrated, usually from 46.2 µM), most hits filed as inhibitors; 420,000 tested, 15% active; also: nearly all actives have a fitted effect of over 55% in size
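Seeded 400 DT40-hTDP1 cells/well (vehicle DMSO, no 20 nM CPT); pinned compounds; ≥48 hr at 37 °C; CellTiter-Glo luminescence as viability measure.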
Hits are given with their value; n = inactive; u = inconclusive; x = no result shown. Unless noted, calls follow the shape of the dose curve; as a rule, active = well fitted curve in the direction sought with a large enough effect; inconclusive = small, poorly fitted or top-dose-only effect, or another doubt; inactive = no such curve, though single readings can be large; an effect the other way counts as inactive or inconclusive.

SMILES | DT40 TDP1 CPT | IL-1B inflam inh | HT1080NT lethal | HT1080 IDH1KD tx | TDP1 cell noCPT
Cc1nc2cnc(N3CCOCC3)nc2n(C[C@H]2CCCO2)c1=O | n | x | x | x | n
Cc1cccc(NC(=O)C2NC(=O)CC2c2ccccc2)c1C (stereo not given) | n | n | n | n | n
O=C(N/N=C/c1ccc(-c2cccc(C(F)(F)F)c2)o1)c1ccccc1O | 10µM | n | n | n | 8.2µM
Oc1ccccc1-c1nnc(COc2ccc(Cl)cc2Cl)o1 | 21µM | n | n | n | u
COc1ccccc1NS(=O)(=O)c1cccc(C(=O)NCC(c2cccs2)N2CCOCC2)c1 (stereo not given) | n | n | n | n | u
COc1cc(C2NC(=O)NC(C)=C2C(=O)OCC2CCCCC2)ccc1O (stereo not given) | n | n | n | n | u
Cc1nc(CNC(=O)c2cc(COc3ccc(F)cc3Cl)on2)cs1 | u | u | n | n | u
CCOC(=O)Cc1cc(-c2ccc(F)cc2)nc2ccc3ccccc3c12 | u | n | n | n | 29µM
Cc1[nH]c(=O)[nH]c(=O)c1S(=O)(=O)Nc1cccc(Cl)c1C | n | x | x | x | n
Cc1ccc2nc(/C(C#N)=C/c3cccc(Br)c3)[nH]c2c1 | 15µM | x | x | x | 16µM
CN(C(=O)CSc1nc2scc(-c3ccccc3)c2c(=O)[nH]1)c1ccccc1 | u | n | n | n | u
CCn1c(SCC(=O)NC2CC2)nnc1-c1ccc(F)cc1 | n | n | n | n | n
Cc1ccc(OCC(=O)Nc2ccccc2C(=O)N2CCCC2)cc1 | u | n | n | n | 16µM
O=C(Nc1ccc2c(c1)OCO2)c1csc([C@H]2C[C@H](O)[C@@H](CO)O2)n1 | n | n | n | n | n
CCCCN(CC)CCCNC(=O)c1cc2c(=O)n(CC)c3ccccc3c2s1 | u | -77 | 18µM | 29µM | u
COc1ccc(N2C3=C(C(=O)CC(C)(C)C3)C(c3ccccc3OC)C3=C2CC(C)(C)CC3=O)cc1 | u | -86 | n | n | 16µM
CCCCN(CC)C(=O)Cn1cnc2ccc(S(=O)(=O)N3CCC(C)CC3)cc2c1=O | n | n | n | n | n
COc1ccccc1CCNC(=O)c1c(N)[nH]c(C(=O)c2ccccc2)c1-c1ccc(Br)cc1 | u | n | n | n | u
CCOC1=C2[C@H](c3ccc(CC)cc3)N(S(=O)(=O)c3ccc(C)cc3)C[C@H]2C(C#N)(C#N)C(C#N)(C#N)C1 | 3.7µM | -76 | n | n | 3.3µM
O=c1[nH]c2ccccc2c(O)c1O | 8.2µM | -92.1 | 18.4µM | u | 5.8µM
COc1ccc(Br)cc1C(C[N+](=O)[O-])c1c(N)n(C)c(=O)n(C)c1=O (stereo not given) | 3.7µM | -83 | u | u | 3.7µM
Cc1ccc(CN2CCc3nc(N4CCN(c5ccccc5F)CC4)ncc3C2)s1 | n | x | x | x | n
COc1ccc(CNC(=O)c2cccc(-c3ccc(C)c4ccccc34)n2)cc1 | u | n | u | u | 18.4µM
O=C(NCc1ccc(F)cc1)c1cc(C2CCCCN2S(=O)(=O)c2ccc(F)cc2F)on1 (stereo not given) | 23µM | n | n | n | u
O=C(Nc1cccc(C(F)(F)F)c1)c1csc([C@@H]2O[C@H](CO)[C@H](O)[C@H](O)[C@H]2O)n1 | n | n | n | u | n
SMILES | DT40 TDP1 CPT | IL-1B inflam inh | HT1080NT lethal | HT1080 IDH1KD tx | TDP1 cell noCPT
O=C(CC[C@H]1O[C@@H](n2ccc(=O)[nH]c2=O)[C@H](O)[C@@H]1O)N[C@@H](Cc1ccccc1)C(=O)NCc1ccccc1 | n | n | n | n | n
O=C1OC(c2ccccc2)(c2ccc3cc(O)ccc3c2)c2ccccc21 (stereo not given) | 21µM | u | 13µM | 26µM | u
O=C1NC(=O)C2C1C(c1cccs1)NN2Cc1ccccc1 (stereo not given) | 29µM | n | n | n | 29µM
CN(Cc1nccn1C)C(=O)c1cc(COc2ccc3ncccc3c2)on1 | n | n | n | n | 18µM
COc1ccc(C(C(=O)NC2CCCCC2)n2c(=O)c(-c3ccco3)nc3ccccc32)cc1 (stereo not given) | u | n | n | n | 25.9µM
O=C(O)c1ccc(CN2C(=O)c3ccccc3S2(=O)=O)cc1 | n | n | n | n | n
Cc1c(C(=O)N(C)CCCCN2CCOCC2)oc2c(F)cccc12 | n | n | n | n | n
CCOc1ccccc1CNS(=O)(=O)c1cc2c(cc1C)NC(=O)CO2 | u | x | x | x | 23.1µM
CN1/C(=C\C=N\NC(=O)c2ccc(O)cc2)C(C)(C)c2ccccc21 | 21µM | n | n | n | 18µM
Clc1cccc(CSc2nnc(-c3cccnc3)n2Cc2ccco2)c1 | u | n | n | u | u
Cc1nc2ccccc2nc1-c1csc(-c2ccccc2)n1 | 13µM | x | x | x | 11µM
CNc1cncc(-c2ccc(F)cc2F)n1 | n | u | n | n | n
COc1ccc(N2CC(C(=O)Nc3ccccc3N3CCCC3)CC2=O)c(OC)c1 (stereo not given) | 2.9µM | n | u | 23µM | 4.6µM
O=S(=O)(NNc1ncc(C(F)(F)F)cc1Cl)c1ccccc1 | 16µM | u | u | u | u
COC(=O)c1ccc(NC(=O)Cn2nc(C)cc2C)cc1 | n | n | n | n | n
CCOC(=O)c1ccc(NC(=O)NNS(=O)(=O)c2cc(OC)ccc2OC)cc1 | n | n | n | n | n
CCn1c(CNC(C)=O)nnc1SCC(=O)c1ccc(Br)cc1 | n | n | 13µM | u | n
COc1ccc(C(=O)NCc2nnc(SCC(=O)Nc3cc(OC)ccc3OC)o2)cc1 | n | n | n | n | n
C=CCn1c(SCC(=O)c2ccc(OC)cc2)nnc1-c1cc2cccc(OC)c2o1 | n | n | n | n | u
CCN(C(=O)C1CCN(S(=O)(=O)c2ccc3c(c2)oc(=O)n3C)CC1)c1cccc(C)c1 | u | n | n | n | u
CC(C)(C)C(=O)CSc1ccc(S(=O)(=O)N2CCN(Cc3ccccc3)CC2)cn1 | u | n | n | n | u
Cc1ccc(CNC(=O)COC(=O)CCCOc2ccc(Cl)cc2Cl)cc1 | n | n | n | n | n
C[C@H](NC(=O)C[C@@H]1C=C[C@@H](NC(=O)CN2CCOCC2)[C@@H](CO)O1)c1ccccc1 | n | n | n | n | n
COc1ccc(-c2onc(C)c2C)cc1S(=O)(=O)N1CCN(c2cc(C)ccc2C)CC1 | u | x | x | x | 21µM
Cc1cc(NCCCOC(C)C)n2c(nc3ccccc32)c1C#N | u | n | n | n | 26µM
CC(C)NC(=O)c1ccc2c(c1)N(Cc1ccccc1)C(=O)C(C)(C)O2 | n | -52 | n | n | n
